The structures appear in SMILES notation.

As a reminder, the inhibition is the relative decrease from the control value, in per cent.

The target in test [1] is Tyrosine-protein kinase receptor UFO (Homo sapiens) (UniProt P30530). To be noted: at 1 µM.
For test [2], the target named is Tyrosine-protein kinase Blk (Homo sapiens) (UniProt P51451). As to conditions: at 0.1 µM.
Test [3] has the same target. As to conditions: at 1 µM.
Test [4] addresses T1, Cytoplasmic tyrosine-protein kinase BMX (Homo sapiens) (UniProt P51813).
T1 sequence (whole entry): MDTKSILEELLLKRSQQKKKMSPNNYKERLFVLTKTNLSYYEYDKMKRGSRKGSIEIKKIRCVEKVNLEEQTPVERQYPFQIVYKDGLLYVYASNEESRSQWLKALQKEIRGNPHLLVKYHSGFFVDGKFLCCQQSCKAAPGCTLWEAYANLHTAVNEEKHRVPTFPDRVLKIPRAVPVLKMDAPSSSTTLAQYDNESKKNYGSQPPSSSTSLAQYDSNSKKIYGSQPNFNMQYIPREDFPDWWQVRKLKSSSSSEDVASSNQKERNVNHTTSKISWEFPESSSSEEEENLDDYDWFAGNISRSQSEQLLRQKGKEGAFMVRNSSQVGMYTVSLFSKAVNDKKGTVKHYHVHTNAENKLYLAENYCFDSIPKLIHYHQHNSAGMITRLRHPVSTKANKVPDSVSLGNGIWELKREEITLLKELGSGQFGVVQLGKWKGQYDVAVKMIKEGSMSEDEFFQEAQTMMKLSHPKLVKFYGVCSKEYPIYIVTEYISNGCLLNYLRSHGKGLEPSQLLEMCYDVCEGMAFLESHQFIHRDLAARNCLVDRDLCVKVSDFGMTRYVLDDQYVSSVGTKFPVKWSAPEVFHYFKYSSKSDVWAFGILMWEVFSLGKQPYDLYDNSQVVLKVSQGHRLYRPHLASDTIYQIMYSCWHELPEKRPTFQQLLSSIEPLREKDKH
As to conditions: at 0.1 µM.

Test [5] deals with T1, Cytoplasmic tyrosine-protein kinase BMX (Homo sapiens). To be noted: at 1 µM.
In test [6] the target is Protein-tyrosine kinase 6 (Homo sapiens) (UniProt Q13882). To be noted: at 0.1 µM.
Sequence of Protein-tyrosine kinase 6 (Homo sapiens) (Q13882 whole entry, looked up): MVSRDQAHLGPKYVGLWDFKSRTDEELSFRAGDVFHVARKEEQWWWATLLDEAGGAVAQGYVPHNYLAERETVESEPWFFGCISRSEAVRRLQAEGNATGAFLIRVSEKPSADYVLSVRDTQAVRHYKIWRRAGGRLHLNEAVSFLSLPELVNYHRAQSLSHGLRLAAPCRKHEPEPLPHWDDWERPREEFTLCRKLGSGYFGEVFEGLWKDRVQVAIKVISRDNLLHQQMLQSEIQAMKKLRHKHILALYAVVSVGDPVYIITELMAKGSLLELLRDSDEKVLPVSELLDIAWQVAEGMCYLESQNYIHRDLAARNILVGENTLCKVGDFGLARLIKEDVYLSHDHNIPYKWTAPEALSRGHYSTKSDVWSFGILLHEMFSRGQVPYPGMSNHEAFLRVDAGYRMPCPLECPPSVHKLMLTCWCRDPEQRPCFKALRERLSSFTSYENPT
Test [7] has the same target. To be noted: at 1 µM.
The target in test [8] is Tyrosine-protein kinase BTK (Homo sapiens) (UniProt Q06187). As to conditions: at 0.1 µM.
Sequence of Tyrosine-protein kinase BTK (Homo sapiens) (Q06187 whole entry): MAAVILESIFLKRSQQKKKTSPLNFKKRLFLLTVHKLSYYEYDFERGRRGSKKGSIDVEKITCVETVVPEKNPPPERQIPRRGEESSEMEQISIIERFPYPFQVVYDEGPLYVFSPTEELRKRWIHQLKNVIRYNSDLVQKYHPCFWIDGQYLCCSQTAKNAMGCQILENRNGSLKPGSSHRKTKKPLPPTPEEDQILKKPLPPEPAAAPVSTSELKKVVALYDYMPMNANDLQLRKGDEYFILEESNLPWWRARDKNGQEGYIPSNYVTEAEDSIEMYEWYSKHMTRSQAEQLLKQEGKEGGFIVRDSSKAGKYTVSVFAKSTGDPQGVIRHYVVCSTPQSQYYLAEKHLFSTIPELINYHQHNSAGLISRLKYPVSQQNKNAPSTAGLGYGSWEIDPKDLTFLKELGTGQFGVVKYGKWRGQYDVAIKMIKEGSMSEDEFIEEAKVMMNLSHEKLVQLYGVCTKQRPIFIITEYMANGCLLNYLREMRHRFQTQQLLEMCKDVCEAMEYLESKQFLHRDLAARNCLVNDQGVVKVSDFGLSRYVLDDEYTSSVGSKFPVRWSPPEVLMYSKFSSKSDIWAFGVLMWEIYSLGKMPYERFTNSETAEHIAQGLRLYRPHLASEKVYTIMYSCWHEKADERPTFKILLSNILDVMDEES
For test [9] the target is unchanged. To be noted: at 1 µM.
The target of test [10] is Tyrosine-protein kinase CSK (Homo sapiens) (UniProt P41240). As to conditions: at 0.1 µM.
Sequence of Tyrosine-protein kinase CSK (Homo sapiens) (P41240 2-450 limits assumed): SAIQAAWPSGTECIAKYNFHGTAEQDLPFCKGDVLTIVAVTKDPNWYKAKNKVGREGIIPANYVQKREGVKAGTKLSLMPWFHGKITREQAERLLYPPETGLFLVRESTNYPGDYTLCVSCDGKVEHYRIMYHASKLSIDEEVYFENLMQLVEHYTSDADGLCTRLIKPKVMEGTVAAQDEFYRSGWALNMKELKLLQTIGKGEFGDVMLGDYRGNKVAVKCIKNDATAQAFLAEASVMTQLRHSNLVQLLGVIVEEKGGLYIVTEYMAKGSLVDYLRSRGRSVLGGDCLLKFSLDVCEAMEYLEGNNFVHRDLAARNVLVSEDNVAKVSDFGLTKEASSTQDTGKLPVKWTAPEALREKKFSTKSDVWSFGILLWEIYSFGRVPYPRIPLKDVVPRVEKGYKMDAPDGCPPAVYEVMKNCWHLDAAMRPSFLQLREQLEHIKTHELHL
Test [11] shares this target. To be noted: at 1 µM.
Test [12] addresses T2, Discoidin domain-containing receptor 2 (Homo sapiens) (UniProt Q16832).
T2 sequence (whole entry): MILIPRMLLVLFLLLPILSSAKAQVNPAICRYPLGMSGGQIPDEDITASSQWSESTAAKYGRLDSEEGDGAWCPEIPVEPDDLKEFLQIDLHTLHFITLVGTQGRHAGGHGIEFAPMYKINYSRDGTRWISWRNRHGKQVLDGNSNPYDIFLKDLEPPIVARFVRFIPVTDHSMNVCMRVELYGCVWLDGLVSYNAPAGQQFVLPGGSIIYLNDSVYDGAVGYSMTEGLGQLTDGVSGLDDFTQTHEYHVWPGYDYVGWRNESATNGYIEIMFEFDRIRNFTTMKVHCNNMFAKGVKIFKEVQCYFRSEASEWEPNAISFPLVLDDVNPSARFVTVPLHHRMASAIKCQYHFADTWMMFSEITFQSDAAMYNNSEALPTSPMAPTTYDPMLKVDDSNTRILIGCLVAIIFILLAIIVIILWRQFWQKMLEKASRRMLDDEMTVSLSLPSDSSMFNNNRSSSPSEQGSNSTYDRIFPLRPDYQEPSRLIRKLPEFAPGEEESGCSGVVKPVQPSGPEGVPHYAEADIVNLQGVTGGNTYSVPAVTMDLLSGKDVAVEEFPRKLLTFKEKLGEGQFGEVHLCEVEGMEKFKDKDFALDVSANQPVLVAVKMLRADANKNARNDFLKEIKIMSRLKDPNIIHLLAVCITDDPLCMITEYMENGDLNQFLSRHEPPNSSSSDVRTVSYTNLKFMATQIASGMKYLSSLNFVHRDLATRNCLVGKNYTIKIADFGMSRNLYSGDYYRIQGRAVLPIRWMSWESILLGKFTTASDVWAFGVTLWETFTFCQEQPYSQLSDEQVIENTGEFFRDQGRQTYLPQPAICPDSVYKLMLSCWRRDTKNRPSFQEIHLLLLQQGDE
As to conditions: at 0.1 µM.

Test [13] addresses T2, Discoidin domain-containing receptor 2 (Homo sapiens). As to conditions: at 1 µM.
The target in test [14] is Epidermal growth factor receptor (Homo sapiens) (UniProt P00533). As to conditions: at 0.1 µM.
Test [15] has the same target. As to conditions: at 1 µM.
The subject of test [16] is Epidermal growth factor receptor (Homo sapiens), P00533 [L858R]. To be noted: at 0.1 µM.
The test system is the same in test [17]. As to conditions: at 1 µM.
In test [18] the test system is Epidermal growth factor receptor (Homo sapiens), P00533 [L861Q]. As to conditions: at 0.1 µM.
Sequence of Epidermal growth factor receptor (Homo sapiens), P00533 [L861Q] (P00533 whole entry L861Q): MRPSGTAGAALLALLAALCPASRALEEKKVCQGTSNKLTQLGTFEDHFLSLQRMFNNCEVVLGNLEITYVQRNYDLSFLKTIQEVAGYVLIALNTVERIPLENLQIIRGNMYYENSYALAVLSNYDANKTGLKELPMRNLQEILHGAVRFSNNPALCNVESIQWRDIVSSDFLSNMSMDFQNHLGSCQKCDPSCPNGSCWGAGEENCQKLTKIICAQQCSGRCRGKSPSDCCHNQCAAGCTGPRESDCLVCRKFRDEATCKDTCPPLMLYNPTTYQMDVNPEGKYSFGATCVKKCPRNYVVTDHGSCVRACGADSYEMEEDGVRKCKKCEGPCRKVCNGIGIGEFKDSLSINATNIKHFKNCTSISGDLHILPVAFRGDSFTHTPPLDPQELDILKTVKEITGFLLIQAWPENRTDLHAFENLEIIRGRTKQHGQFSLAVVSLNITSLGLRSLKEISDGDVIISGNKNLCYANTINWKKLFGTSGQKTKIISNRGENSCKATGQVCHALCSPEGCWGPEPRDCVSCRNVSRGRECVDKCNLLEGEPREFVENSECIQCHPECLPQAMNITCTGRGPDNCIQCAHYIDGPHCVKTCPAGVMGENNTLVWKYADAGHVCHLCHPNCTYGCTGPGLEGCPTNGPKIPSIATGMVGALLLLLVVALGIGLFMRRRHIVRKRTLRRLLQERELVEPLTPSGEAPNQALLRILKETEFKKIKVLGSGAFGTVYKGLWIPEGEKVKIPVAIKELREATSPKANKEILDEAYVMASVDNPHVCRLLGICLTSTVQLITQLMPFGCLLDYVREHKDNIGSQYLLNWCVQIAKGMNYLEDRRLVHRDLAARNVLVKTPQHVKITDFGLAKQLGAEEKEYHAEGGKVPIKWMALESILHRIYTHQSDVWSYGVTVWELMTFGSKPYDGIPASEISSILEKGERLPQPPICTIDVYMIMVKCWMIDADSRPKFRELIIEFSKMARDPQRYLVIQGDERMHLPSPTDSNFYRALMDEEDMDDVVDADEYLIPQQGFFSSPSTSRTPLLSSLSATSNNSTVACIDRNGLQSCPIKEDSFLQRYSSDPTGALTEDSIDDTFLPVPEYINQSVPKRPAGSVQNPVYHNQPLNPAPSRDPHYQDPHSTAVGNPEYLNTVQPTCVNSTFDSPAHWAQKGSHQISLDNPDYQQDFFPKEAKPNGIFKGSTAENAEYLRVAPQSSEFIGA
The test system is the same in test [19]. To be noted: at 1 µM.
Test [20] concerns Epidermal growth factor receptor (Homo sapiens), P00533 [T790M]. To be noted: at 0.1 µM.

Sequence of Tyrosine-protein kinase Blk (Homo sapiens) (P51451 2-505 limits assumed): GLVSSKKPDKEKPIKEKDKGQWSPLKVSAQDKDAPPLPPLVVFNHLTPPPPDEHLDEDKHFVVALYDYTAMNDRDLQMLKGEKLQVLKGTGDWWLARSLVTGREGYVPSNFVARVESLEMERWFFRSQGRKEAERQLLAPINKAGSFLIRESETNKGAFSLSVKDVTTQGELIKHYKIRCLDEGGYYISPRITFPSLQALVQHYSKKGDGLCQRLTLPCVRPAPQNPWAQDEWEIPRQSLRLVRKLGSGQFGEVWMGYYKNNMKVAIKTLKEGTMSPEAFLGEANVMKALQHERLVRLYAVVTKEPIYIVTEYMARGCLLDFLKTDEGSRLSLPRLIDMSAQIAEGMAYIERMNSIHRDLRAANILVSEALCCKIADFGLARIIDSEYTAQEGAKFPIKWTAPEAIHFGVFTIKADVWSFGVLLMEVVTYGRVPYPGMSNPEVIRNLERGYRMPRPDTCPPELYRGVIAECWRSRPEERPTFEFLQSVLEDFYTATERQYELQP
Sequence of Epidermal growth factor receptor (Homo sapiens), P00533 [L858R] (P00533 whole entry L858R): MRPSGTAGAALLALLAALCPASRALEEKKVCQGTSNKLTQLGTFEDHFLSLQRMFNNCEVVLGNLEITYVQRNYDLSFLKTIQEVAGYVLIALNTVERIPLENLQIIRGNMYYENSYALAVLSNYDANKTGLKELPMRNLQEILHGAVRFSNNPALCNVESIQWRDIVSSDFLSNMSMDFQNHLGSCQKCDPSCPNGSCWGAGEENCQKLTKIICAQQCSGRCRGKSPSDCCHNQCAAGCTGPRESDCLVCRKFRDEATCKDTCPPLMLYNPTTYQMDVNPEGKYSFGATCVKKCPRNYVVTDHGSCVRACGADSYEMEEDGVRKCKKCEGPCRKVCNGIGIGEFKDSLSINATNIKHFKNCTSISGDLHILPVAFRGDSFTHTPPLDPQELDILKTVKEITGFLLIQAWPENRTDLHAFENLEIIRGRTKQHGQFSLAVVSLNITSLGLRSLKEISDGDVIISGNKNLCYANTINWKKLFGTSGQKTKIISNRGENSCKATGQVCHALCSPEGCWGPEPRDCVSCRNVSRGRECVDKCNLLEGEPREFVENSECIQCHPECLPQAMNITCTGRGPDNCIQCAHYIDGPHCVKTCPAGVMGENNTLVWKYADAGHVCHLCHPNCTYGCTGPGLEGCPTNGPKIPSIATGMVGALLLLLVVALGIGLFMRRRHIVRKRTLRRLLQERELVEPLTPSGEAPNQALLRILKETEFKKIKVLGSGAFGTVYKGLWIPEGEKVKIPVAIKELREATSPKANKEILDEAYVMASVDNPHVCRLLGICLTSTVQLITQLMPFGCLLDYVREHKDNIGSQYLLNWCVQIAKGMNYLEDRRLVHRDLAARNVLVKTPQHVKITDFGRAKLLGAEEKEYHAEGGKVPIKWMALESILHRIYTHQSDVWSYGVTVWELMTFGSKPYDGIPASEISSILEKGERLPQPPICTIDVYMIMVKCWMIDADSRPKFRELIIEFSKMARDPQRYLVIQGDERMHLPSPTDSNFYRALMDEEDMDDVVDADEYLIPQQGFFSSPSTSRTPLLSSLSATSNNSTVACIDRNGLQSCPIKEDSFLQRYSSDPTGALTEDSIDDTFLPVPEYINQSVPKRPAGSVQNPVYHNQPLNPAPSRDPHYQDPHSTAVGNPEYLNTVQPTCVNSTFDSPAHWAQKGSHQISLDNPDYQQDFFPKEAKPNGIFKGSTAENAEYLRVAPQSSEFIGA

On to `NS(=O)(=O)c1ccc(-c2cc3ccncc3cc2OCc2ccccc2)cc1`, for which the inhibition is -1.13% in test [1]; 2.2% in [2]; 3.91% in [3]; 4.23% in test [4]; 4.75% in test [5]; 2.61% in test [6]. The inhibition was 5.54% in [7]; 0.49% in test [8]; -0.08% in [9]; 4.58% in [10]; 5.2% in test [11]; 1.3% in [12]. Also, the inhibition is 2.48% in test [13]; -0.53% in test [14]; 2.78% in test [15]; 5.04% in test [16]; 12.6% in test [17]; 3.81% in test [18]. Besides, the inhibition amounted to 5.67% in test [19] and 1.46% in [20].

Turning to `COc1cccc(-n2ncc3c(N/N=C/c4ccc(C)cc4)ncnc32)c1`, the inhibition is -6.6% in test [1]; 3.17% in test [2]; 7.15% in [3]; 5.21% in test [4]; 10.6% in test [5]; 3.4% in [6]. Besides, the inhibition in [7] is 5.43%; in [8], -0.28%; in test [9], 0.44%; in [10], 2.91%; in test [11], 8.35%; in test [12] it was 0.39%. Besides, the inhibition in [13] was 2.37%; in test [14] it was 3.01%; in test [15], 4.71%; in [16] it was 2.45%; in test [17], 11.7%; in [18], 1.42%. In addition, the values for the inhibition in [19] and in test [20] were 6.09% and 0.91%, respectively.

For the compound `Cc1ccc2c(-c3ccnc(Nc4ccc5c(c4)OCCO5)n3)c(-c3ccc(C(F)(F)F)cc3)nn2n1`, the inhibition in test [1] was found to be 1.14%; in test [2], 3.28%; in test [3], 4.48%; in test [5], 0.94%; in test [6], 0.39%; in test [7], 3.26%. For the same compound, the inhibition in test [8] was 0.75%; in [9] it was 1.71%; in test [10], -2.99%; in test [11], 0.48%; in [12] it was -0.19%; in [13] it was 6.25%. Also, the inhibition is -0.94% in test [14]; 3.45% in test [15]; 0.63% in test [16]; 5.71% in [17]; -1.17% in [18]; 5.26% in [19]. For the same compound, the inhibition in test [20] was -0.63%.

With `COc1cc(Nc2nccc(-c3cnn4ncccc34)n2)cc(OC)c1`, the inhibition came out at 20.7% in test [1]; 2% in [2]; 24.8% in test [3]; 7.04% in test [4]; 31.3% in [5]; 0.23% in test [6]. The inhibition turned out to be 17.6% in test [7]; 1.94% in [8]; 11.3% in test [9]; 2.91% in test [10]; 12.1% in [11]; 1.4% in test [12]. Besides, the inhibition came to 8.7% in test [13]; 1.68% in [14]; 5.94% in test [15]; 2.1% in [16]; 16.7% in test [17]; 0.35% in test [18]. The inhibition was 3.09% in [19] and 0.47% in [20].

With `ON=C1CCc2cc(-c3nc(C4CCNCC4)[nH]c3-c3ccncc3)ccc21`, the inhibition was 2.54% in test [1]; 0.32% in test [2]; 2.67% in [3]; 1.43% in [4]; -1.75% in test [5]; -0.84% in test [6]. The inhibition in test [7] was -2.02%; in test [8] it was -1.11%; in test [9] it was 3.08%; in test [10], -4.87%; in [11], -6.96%; in test [12] it was -0.82%. For the same compound, the inhibition in test [13] was -2.38%; in [14], 0.23%; in [15], 2.59%; in test [16], -0.65%; in test [17], -1.1%; in test [18] it was 0.26%. For the same compound, the inhibition is -2.11% in test [19] and -0.91% in test [20].

As to `CN(C)CCCn1c(-c2nonc2N)nc2cnccc21`, the inhibition was -8.31% in [1]; 1.44% in [2]; 3.44% in test [3]; 3.45% in test [4]; 3.08% in test [5]; 0.2% in [6]. The inhibition in test [7] stood at 3.36%; in [8], 0.72%; in test [9] it was 0.12%; in [10] it was 1.79%; in test [11], 1.67%; in test [12] it was 1.29%. Also, the inhibition in test [13] was determined as 1.57%; in test [14] it was 9.72%; in [15] it was 10.6%; in test [16], 3.98%; in [17], 0.96%; in test [18], 3.25%. Besides, the inhibition in [19] is 1.62%; in [20], 2.09%.

Consider `COC(=O)c1cncc(/C=C/c2c(C)cc(O)cc2C)c1`, for which the inhibition is -5.3% in [1]; 3.73% in test [2]; 13.6% in test [3]; 4.1% in test [4]; 29.6% in test [5]; 11.4% in [6]. The inhibition was determined as 50.2% in test [7]; 1.9% in test [8]; 2.92% in test [9]; 4.04% in test [10]; 24.8% in test [11]; 1.69% in [12]. In addition, the inhibition in test [13] came out at 10.3%; in test [14], 0.29%; in test [15], 3.19%; in test [16] it was 2.6%; in [17], 11.5%; in [18], 3.47%. For the same compound, the inhibition is 7.07% in [19] and 2.64% in [20].

These data come from ChEMBL document CHEMBL1961873, “Compounds: GSK PKIS; Assays: Nanosyn kinase panel” (2012).
